The results in this text go back to PubChem BioAssay (NCI).

About 83,000 compounds went through this panel and 20% of them were active in at least one assay; those are over-represented in the sample as a whole.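 Note: values are percent growth. 100 is the growth of untreated cells, values between 100 and 0 indicate rising inhibition; between -100 and 0 indicates cell death.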 Values without a mark were called inactive. The source made the active and inactive calls. How the source made its calls: active means growth percent below 10; inactive means the rest.

Holding throughout (assay): NCI-60 one-dose screen, 48 h (100 = growth as untreated, 0 = no growth, -100 = all killed)
Common to all, as to conditions: 10 µM unless noted

In experiment [1] the test system is SK-MEL-2 melanoma.
For experiment [2], the system named is EKVX NSCLC.
Experiment [3] relates to SN12C renal.
For experiment [4], the system named is UO-31 renal.
The test system of experiment [5] is TK-10 renal.
In experiment [6] the test system is ACHN renal.
The test system of experiment [7] is A498 renal.
The subject of experiment [8] is CCRF-CEM leukemia.
Experiment [9] relates to MOLT-4 leukemia.
Experiment [10] has as its system SR leukemia.

Take `COC(=O)/C=C1\SC(=Nc2cccc(Cl)c2)N(CCc2c[nH]c3ccccc23)C1=O`: the growth is 40.6% in [1]; 71.9% in experiment [2]; 44.5% in [3]; 58.5% in experiment [4]; 73.4% in [5]; 63.9% in experiment [6]. For the same compound, the growth in [7] was 61.5%; in experiment [8], 5.03% (active); in experiment [9], -17.6% (active); in experiment [10], -7.91% (active).
Consider `O=C(NC[C@H](O)CN1CCc2ccccc2C1)c1cc(NC2COC2)ncn1`, for which the growth was 94.4% in [1]; 111% in [2]; 95.5% in experiment [3]; 78.2% in experiment [4]; 96.4% in experiment [5]; 95.9% in experiment [6]. The growth in experiment [7] was 116%; in [8], 98.3%; in experiment [9], 88%; in experiment [10], 97.2%.
Turning to `CC(=O)OCC1SC(OC(C)=O)C(NC(=O)/C=C/CCl)C(OC(C)=O)C1OC(C)=O` (stereo not given), the growth in experiment [1] is 79.9%; in experiment [2], 102%; in [3], 89.4%; in [4], 102%; in experiment [5] it was 93.8%; in experiment [6], 92.1%. Also, the growth is 96.3% in experiment [7], 83.7% in [8], 88.1% in [9] and 86.2% in experiment [10].
As for `O=C(Nc1cc(=O)[nH]c(=O)[nH]1)C(Cl)Cl`, the growth was 105% in [1]; 114% in experiment [2]; 98% in experiment [3]; 88.8% in experiment [4]; 101% in experiment [5]; 111% in experiment [6]. The growth is 100% in experiment [7], 96% in experiment [8], 98.4% in [9] and 98.6% in experiment [10].
Turning to `COc1cc(/C=N/Nc2nc(-c3ccc(F)cc3)c(C#N)c(N3CCOCC3)n2)ccc1O`, the growth was 114% in experiment [1]; 90.5% in experiment [2]; 89.4% in [3]; 81.7% in experiment [4]; 98.9% in experiment [5]; 91.3% in [6]. Also, the growth is 87.8% in [7], 84.1% in [8], 73.4% in experiment [9] and 74.9% in experiment [10].
As to `CCCS(=O)(=O)Nc1ccc(F)c(C(=O)c2c[nH]c3ncc(-c4ccc(OCCCC5CCCCN5)nc4)cc23)c1F` (stereo not given), the growth in experiment [1] was 58.5%; in experiment [2] it was 89.7%; in experiment [3], 62.5%; in [4], 102%; in [5], 81.2%; in experiment [6] it was 92.3%. The growth in [7] was 64.8%; in experiment [8], 56.5%; in experiment [9], 43.1%; in experiment [10], 43.1%.
As for `COC(=O)c1cncc(C(=O)Nc2ccc(-n3cnc4ccccc43)cc2)c1`, the growth in experiment [1] was 105%; in experiment [2], 100%; in [3], 101%; in experiment [4] it was 93.8%; in experiment [5], 96.2%; in experiment [6], 90.4%. Further, the growth in experiment [7] is 88.3%; in [8] it was 98%; in [9] it was 90.2%; in [10], 75.4%.
Turning to `C1=CC2=CC=C3C=CC=C4C(c5nc6c7ccccc7c7ccccc7c6[nH]5)=CC(=C1)C2C34` (stereo not given), the growth in experiment [1] is 123%; in experiment [2], 93.5%; in experiment [3], 94.6%; in experiment [4] it was 62.8%; in experiment [5], 127%; in experiment [6] it was 89.6%. Also, the growth in [7] was 63.7%; in experiment [8], 89.7%; in experiment [9], 73.3%; in experiment [10] it was 76.3%.
In the case of `c1cc(CNC23CC4CC(CC(C4)C2)C3)cc(C[N+](Cc2cccc(CNC34CC5CC(CC(C5)C3)C4)c2)(Cc2cccc(CNC34CC5CC(CC(C5)C3)C4)c2)Cc2cccc(CNC34CC5CC(CC(C5)C3)C4)c2)c1` (stereo not given), the growth in [1] is 31.8% [42 µM]; in experiment [2], 30.7% [42 µM]; in [3], 7.96% [42 µM] (active); in [4], -8.13% [42 µM] (active); in experiment [5], 27.1% [42 µM]; in experiment [6] it was -9.81% [42 µM] (active). For the same compound, the growth was 50.1% [42 µM] in experiment [7], 3.92% [42 µM] (active) in [8], -21.9% [42 µM] (active) in [9] and 9.46% [42 µM] (active) in [10].
For `Oc1ccccc1-c1nc2c3ccccc3c3ccccc3c2o1`, the growth is 110% in experiment [1]; 78.8% in [2]; 83% in [3]; 61% in experiment [4]; 162% in experiment [5]; 91.1% in experiment [6]. Moreover, the growth in experiment [7] is 114%; in experiment [8], 82.1%; in experiment [9], 95.3%; in [10] it was 73.7%.
For `COc1ccc2nc(-c3ccc(Cl)cc3)cc(C(=O)N3N=C(c4ccc(N)cc4)CC3c3ccccc3)c2c1` (stereo not given), the growth in experiment [1] is 43.2%; in experiment [2] it was 35.6%; in experiment [3] it was 57.8%; in experiment [4] it was 45.5%; in experiment [5], 68.1%; in [6], 52.8%. The growth in experiment [7] is 56.9%; in experiment [8], 31.2%; in experiment [9], 43.2%; in experiment [10], 25.1%.
Take `C=C(C)[C@@H]1CC[C@]2(C(=O)O)CC[C@]3(C)[C@H](CC[C@@H]4[C@@]5(C)C[C@@H](CC#Cc6ccccc6)C(=O)C(C)(C)[C@@H]5CC[C@]43C)[C@@H]12`: the growth in [1] was 61.1%; in [2] it was 28.6%; in [3] it was 43.7%; in [4], 28.9%; in experiment [5], 33.3%; in experiment [6] it was 23.8%. The growth in experiment [7] was 32.9%; in [8], 24.9%; in experiment [9] it was 22.3%; in experiment [10], 38%.
Consider `NC(=O)c1ccc2nc3c(n2c1)C(=O)C(=O)c1ccccc1-3`, for which the growth was -71.2% (active) in experiment [1]; -76% (active) in experiment [2]; -83.3% (active) in experiment [3]; -99.7% (active) in experiment [4]; -72.9% (active) in experiment [5]; -100% (active) in experiment [6]. The growth in experiment [7] is -58.6% (active); in experiment [8] it was -1.51% (active); in experiment [9], -37.8% (active); in [10], -4.89% (active).
